Cruzain Triton: qHTS Assay for Promiscuous and Specific Inhibitors of Cruzain (with detergent); purified cruzain, Z-FR-AMC fluorescence, 0.01% Triton; Potency, µM, for inactives: max response, negative = inhibition, hits mostly inhibitors; actives 0.43% (n = 200,000);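 further: plate controls were neutral wells for no effect and buffer without enzyme for full effect; nearly all actives have a fitted effect of over 40% in size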
Target sequence (P25779 123-467 limits assumed): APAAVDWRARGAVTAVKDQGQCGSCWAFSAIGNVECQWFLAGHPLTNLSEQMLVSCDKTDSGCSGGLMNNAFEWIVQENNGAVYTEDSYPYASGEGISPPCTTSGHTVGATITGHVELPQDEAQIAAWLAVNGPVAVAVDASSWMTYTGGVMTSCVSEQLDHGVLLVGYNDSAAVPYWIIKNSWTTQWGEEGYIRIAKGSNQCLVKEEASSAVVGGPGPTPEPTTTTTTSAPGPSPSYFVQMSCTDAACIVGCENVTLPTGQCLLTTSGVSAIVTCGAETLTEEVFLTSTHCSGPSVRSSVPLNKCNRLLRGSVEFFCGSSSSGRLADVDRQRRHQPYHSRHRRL
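Read-out: AMC fluorescence (360 nm excitation, 450 nm emission), four reads over 2 min, first-to-third difference used. Conditions: cruzain 1.5 nM, Z-FR-AMC 2 uM, pH 5.5 acetate, 5 mM DTT, 0.01% Triton X-100.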
NS1 inh: qHTS Assay for Inhibitors of Influenza NS1 Protein Function | actives 0.4% (n = 270,000) | Potency, µM (titrated, usually from 46.1 µM), inactives show at the top dose activity, positive = more growth | AID 2326, 2010; calls by dose curve; further: actives are rising curves; nearly all actives have a fitted effect of over 50% in size
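Read-out: OD600 growth recovery of NS1-expressing budding yeast. Cells grown overnight at 30C in -URA glucose medium, washed, resuspended and diluted 1:100 in 2% galactose assay medium, pH 6.0. Same strain lacking NS1 served as positive control.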
Cruzain inh noDet: qHTS Assay for Promiscuous and Specific Inhibitors of Cruzain (without detergent); Cruzipain (Trypanosoma cruzi), P25779; actives 2.3% (n = 200,000); Potency, µM, for the others: max response, negative = inhibition, usual class: inhibitors; purified cruzain, Z-FR-AMC fluorescence, no detergent; AID 1476, 2009;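 further: plate controls were enzyme without inhibitor for no effect and buffer without enzyme for full effect; nearly all actives have a fitted effect of over 40% in size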
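Purified cruzain at 1.5 nM, pre-incubated 15 min with compound at room temperature in 100 mM sodium acetate pH 5.5, 5 mM DTT, 0.00005% Triton X-100. Reaction started with 2 uM Z-FR-AMC; AMC fluorescence increase over 60 s gives rate.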
* hit, by the source's call; ? = inconclusive; / = no result given; ! = not active in a repeat. This is one part of a sample in which hits are shown more often than they occur. Unless noted, the call rests on the fitted dose curve; in most records, active means well fitted curve in the direction sought with a large enough effect; inconclusive means small, poorly fitted or top-dose-only effect, or another doubt; inactive means no such curve, though single readings can be large; an effect the other way counts as inactive or inconclusive. Potency means the concentration at half of the fitted maximal effect.

SMILES | Cruzain Triton | NS1 inh | Cruzain inh noDet
O=C(COc1ncnc2ccccc12)Nc1ccc(Cl)c([N+](=O)[O-])c1 | -7.1% | 6.1% | -10.8%
N#C/C(=C\c1ccc(OCc2ccccc2)cc1)C(=O)Nc1ccc(C(=O)O)cc1 | / | -56.0% | /
Cc1cccc(C2=NN(c3ccc(Br)cc3)[C@@H](C(=O)N3CCOC3=O)[C@@H]2c2ccc(F)cc2)c1 | -14.2% | ? | 17.8µM*
CCOC(=O)C1(C)C=C(Nc2ccc(OC)cc2)C(=O)N1c1ccc(OC)cc1 (stereo not given) | 6.4% | 4.1% | 15.8µM*
C=C(C)[C@]12C[C@@H](C)[C@@]34OC(Cc5ccccc5)(O[C@@H]1[C@@H]3C=C(COC(=O)Cc1cc(OC)c(O)cc1I)C[C@]1(O)C(=O)C(C)=C[C@@H]41)O2 | -0.6% | / | -1.1%
O=C(O)C1CCCN1S(=O)(=O)c1cccc2cccnc12 (stereo not given) | / | 5.2% | /
CCOc1ccc(NC(=O)Cn2c(=O)n(Cc3nc(-c4ccccc4)no3)c(=O)c3cc4c(cc32)OCO4)cc1 | -1.9% | / | -16.6%
Cc1ccc(S(=O)(=O)CCC(=O)OCC(=O)c2c[nH]c3ccccc23)cc1 | -29.6% | -6.9% | 20µM*
O=C(c1csnn1)N1CCC2(CC1)CN(c1ccccn1)C2 | -7.2% | / | 1.1%
CCCCC[C@H](O)/C=C/[C@@H]1[C@@H](C/C=C\CCCC(=O)O)[C@@H](O)C[C@H]1O | -0.1% | 28.9% | ?
COc1ccc(NC(=O)NS(=O)(=O)c2ccc(C)cc2)cn1 | / | -3.6% | /
Cc1cc(C(=O)COC(=O)CC2Sc3ccccc3NC2=O)c(C)n1-c1ccc(Br)cc1 (stereo not given) | 1.9% | ? | 3.98µM*
COC(=O)c1cc(NC(=O)c2oc(=O)c3ccccc3c2-c2ccccc2)cc(C(=O)OC)c1 | -0.8% | / | -7.0%
C=CCn1c(SCC(=O)Nc2cccc3ccccc23)nnc1-c1cnccn1 | -8.7% | 4.0% | -12.0%
Cc1cccc(C)c1Nc1sc(C(=O)c2ccccc2)c(N)c1S(=O)(=O)c1ccccc1 | -1.2% | / | 15.8µM*
Cc1cc(C(=O)COC(=O)c2ccc(N)c([N+](=O)[O-])c2)c(C)n1-c1ccc2c(c1)OCO2 | -2.1% | 18.7% | 12.6µM*
CCCCn1c2ccc(F)cc2c2nnc(SCCN3CCOCC3)nc21 | / | 1.2% | /
COc1ccccc1NS(=O)(=O)c1cc(NC(=O)c2sccc2C)ccc1N1CCOCC1 | / | -17.3% | /
CCOc1cc(/C=C(/C#N)C(=O)Nc2ccc(O)cc2)cc(Br)c1O | -1.5% | 7.4% | -13.4%
C[C@@H](C(=O)Nc1ccc2ccccc2c1)[C@@H]1C[C@@]1(C)[C@@H](NC(=O)Oc1ccc(F)cc1)c1ccccc1 | 3.2% | / | 7.94µM*
COCCNC(=O)C1(C)Oc2ccccc2NC1=O (stereo not given) | -4.4% | -1.4% | -2.2%
Cc1cnc(C(=O)OCC(=O)Nc2ccc(C)c(S(=O)(=O)N3CCCCC3)c2)cn1 | -3.2% | -4.6% | -4.8%
Cc1ccc(-c2csc3ncnc(SCC(=O)NCc4ccc5c(c4)OCO5)c23)cc1 | -0.9% | 24.4% | 25.1µM*
COc1ccccc1NC(=O)C1=C(C)Nc2c(C(=O)Nc3ccc(F)cc3)cnn2C1c1cccc([N+](=O)[O-])c1 (stereo not given) | -3.5% | / | ?
COc1ccc(-c2csc(NC(=O)Nc3ccccc3)n2)cc1 | / | 3.3% | /
SMILES | Cruzain Triton | NS1 inh | Cruzain inh noDet
O=C(c1ccc(CS(=O)c2ccccc2Cl)o1)N1CCN(c2ccccc2F)CC1 (stereo not given) | -3.9% | / | -2.6%
c1cncc(-c2nc(NCCN3CCOCC3)c3ccccc3n2)c1 | 2.7% | / | -5.9%
CC(C)CCN(Cc1ccco1)C(=O)c1cc2c(Cl)nc3ccccc3c2s1 | -13.8% | / | 0.2%
COc1ccc(CNC(=O)CCC(=O)Nc2nnc(CC(C)C)s2)cc1 | / | 0.5% | /
CCOc1ccc(-c2nc(S(=O)(=O)c3ccccc3)c(NC)o2)cc1 | / | 7.5% | /
Cc1ccc(-c2cc(C(=O)Nc3ccc(S(=O)(=O)Nc4nccs4)cc3)c3ccccc3n2)c(C)c1 | -7.9% | 18.4% | ?
CC(=O)c1ccc(NC(=O)c2sc(-n3nc(C)c(Cc4ccccc4)c3C)nc2C)cc1 | -2.5% | / | ?
COc1ccc(NC(=O)CCc2c(C)nc3nc(CNC(=O)OC(C)(C)C)nn3c2C)cc1OC | -0.3% | / | 10.5%
O=C(Nc1noc2ccccc12)c1cccc(Cl)c1Cl | -4.5% | / | 25.1µM*
COc1cc(/C=N/NC(=O)c2ccncc2)ccc1OCCN1CCCCC1 | -6.6% | -0.1% | -9.5%
O=C(CSc1nc2cc([N+](=O)[O-])ccc2n1-c1ccccc1)NCc1ccc2c(c1)OCO2 | -11.3% | 3.98µM* | -13.6%
COc1nc(N2CCCCCC2)nc(N2CCCCCC2)n1 | -1.3% | -3.0% | -0.9%
O=C(N/N=C/c1ccccc1Br)c1ccc(CSc2cccc3cccnc23)cc1 | 0.7% | 9.8% | 10µM*
O=C(CSc1ncc(S(=O)(=O)c2ccc(Cl)cc2)c(=O)[nH]1)Nc1cccc(C(F)(F)F)c1 | ? | / | 20.6%
Cc1nnc(NCc2ccc(F)cc2)c2c1nnn2Cc1ccccc1Cl | 1.0% | / | 13.2%
O=C(CSc1nnc(COc2cccc3ccccc23)o1)N1c2ccccc2CCc2ccccc21 | 10.5% | -3.8% | 12.6µM*
Cc1onc(-c2ccccc2)c1C(=O)NC(=S)Nc1sc2c(c1C#N)CCCC2 | -7.6% | 21.7% | 12.6µM*
CCOCCCNS(=O)(=O)c1ccc(NC(=O)c2ccccc2)cc1 | 2.5% | 2.1% | 3.7%
CC1=CC(C)(C)Nc2ccccc21 | 0.1% | 12.5% | 15.8µM*!
CC(C)c1ccc(NC(=O)Nc2cc3sccc3n2C)cc1 | -8.5% | 15.3% | 7.94µM*
COc1cccc(-c2csc(N3CCN(C(=S)Nc4ccccc4)CC3)n2)c1 | 4.3% | 22.4% | ?
O=C(CSc1nc(-c2ccccc2)c(-c2ccccc2)o1)Nc1nnc(-c2ccccc2)s1 | -4.2% | 1.8% | 10µM*
CCOc1ccc(-c2nnn(CC(=O)NCc3ccc(OC)cc3)n2)cc1OCC | 0.5% | -2.2% | 23.6%
CCN(c1ccccc1)S(=O)(=O)c1cc(Br)cc2c1N(C(=O)C1CC1)CC2 | -5.0% | / | -7.6%
O=C(c1ccccc1)c1ccc2nc(-c3ccco3)c(-c3ccco3)nc2c1 | / | 7.6% | /
SMILES | Cruzain Triton | NS1 inh | Cruzain inh noDet
COCCn1nnnc1CN(Cc1cc2cc(OC)c(OC)cc2[nH]c1=O)C1CCCC1 | -15.3% | -10.9% | 1.1%
COc1ccc(C(=O)COC(=O)c2cc(-c3cccs3)nc3ccccc23)cc1 | -4.2% | / | 20µM*
COc1ccc(OC)c(NC(=O)CC(=O)Nc2ccc3nc4n(c(=O)c3c2)CCCCC4)c1 | -6.8% | / | ?
O=C1CSC(=S)N1/N=C/c1c(F)cccc1F | / | 11.1% | /
O=C(Nc1cc(Sc2ccccn2)cc([N+](=O)[O-])c1)c1ccc([N+](=O)[O-])cc1 | -0.4% | 3.7% | 31.6µM*
C=CCNc1sc(C(=O)c2ccc(Br)s2)c(N)c1C#N | -1.0% | -1.5% | 15.8µM*
Cn1c(=O)c2c(nc(-c3ccccc3)n2C)n(Cc2ccccc2)c1=O | -2.0% | 2.3% | 20.5%
CCOc1ccc2[nH]c3c(NCCN(CC)CC)ncnc3c2c1 | / | 0.5% | /
